Measurements from PubChem BioAssay (NCATS).
Values joined by “and” are separate entries in the source; they are usually repeats but may differ in a detail not shown here. Equal values may be shown once. Results filed as inconclusive are left out. Where a structure was tested more than once in an assay, its records may differ in their call. Active and inactive are the calls of the source. Calls come from the whole dose curve; as a rule, active = well fitted inhibition curve with a large enough effect; inconclusive = small, poorly fitted or top-dose-only effect; inactive = flat fitted curve, though single readings scatter.

Assay: P-glycoprotein substrates identified in KB-8-5-11 adenocarcinoma cell line, qHTS therapeutic library screen (AID 1346987); note: nearly all actives have a fitted effect of over 65% in size
Details: KB-8-5-11 (P-gp overexpressing) viability, CellTiter-Glo, 72 h; series mostly up to 44.5 µM
Source text: The ATP-binding cassette transporters P-glycoprotein (P-gp) is known to limit brain penetration of many chemotherapy drugs. […] As such, we developed a high-throughput screen (HTS) to identify substrates of P-gp from a series of chemical libraries including the National Center for Advancing Translational Sciences Pharmaceutical Collection NPC, 2,816 compounds), testing a total of 10,804 compounds, most of which have known mechanisms of action. We used the CellTiter-Glo viability assay to test library compounds against the parental KB-3-1 human cervical adenocarcinoma cell line and the colchicine-selected sub-line KB-8-5-11 that over-expresses P-gp. KB-8-5-11 cells were also tested in the presence of a P-gp inhibitor (tariquidar) to assess reversability of transporter-mediated resistance. Of the tested compounds, a total of 90 P-gp substrates were identified including 55 newly identified P-gp substrates. Substrates were confirmed using an orthogonal killing assay against HEK-293 cells transfected with P-gp. As exemplars, we confirmed that […] (cyclin-dependent kinase inhibitor); AT9283, (Janus kinase 2/3 inhibitor); ispinesib (kinesin spindle protein inhibitor); gedatolisib (PKI-587, phosphoinositide 3-kinase/mammalian target of rampamycin inhibitor); GSK-690693 (AKT inhibitor); and KW-2478 (heat shock protein 90 inhibitor) were substrates , and direct ATPase stimulation was assessed. ABCG2 was also found to confer high levels of resistance to AT9283, GSK-690693 and gedatolisib, while ispinesib, AT7519 and KW-2478 were weaker substrates.
The HeLa derivative cell line, KB-3-1, and its colchicine-selected, P-gp-overexpressing subline, KB-8-5-11 were maintained in DMEM with 10% FCS and Pen/Strep with glutamine at 37 degree C in 5% CO2. For KB-8-5-11 cells, colchicine was added to the medium at a concentration of 100 ng/mL. HEK-293 cells transfected with empty vector (pcDNA) or vector containing human ABCB1 (MDR-19) or ABCG2 (R-5) have been described previously (Robey, Lin, Qiu, Chan & Bates, 2011) and were maintained in EMEM supplemented with 10% FCS, Pen/Strep and glutamine with 2 mg/ml G418 to select for the expression of the transporter. Cultures were confirmed to be free of mycoplasma infection using the MycoAlert Mycoplasma Detection Kit (Lonza, Walkersville, MD). For the screen, assay medium was identical to culture medium except for KB-8-5-11 where colchicine was excluded from the medium.
All cell lines were plated into 1536-well plates at 500 cells/well in 5 uL media. Compounds were then pinned in dose-response using a 1536-head pin tool (Kalypsis, San Diego, CA) and plates were incubated at 37 degree C in 5% CO2 for an additional 72 h. CellTiter-Glo reagent (Promega) was dispensed into the wells, incubated for 5 min and luminescence was read on a ViewLux instrument (Perkin-Elmer). Cytotoxic compounds were defined as those that yielded a curve class of -1.1, -1.2, -2.1, -2.2, -2.3, or -2.4, a maximum response of >50% and an AC50 of < 10 uM. Cherry-picked hits from screening analysis were tested with both the KB pair of cell lines, and the pcDNA (empty vector control) and MDR-19 (P-gp overexpressing) pair were tested, in the absence and presence of tariquidar.
Potency is the fitted concentration of half-maximal effect.

| SMILES | Potency |
| --- | --- |
| C[C@@H]1CN(CC(=O)Nc2ccc3c(c2)Cc2cccc(-c4cc(=O)cc(N5CCOCC5)o4)c2S3)C[C@H](C)O1 | inactive |
| CC1(C)O[C@@H]2C[C@@H]3[C@H]4C[C@@H](F)C5=CC(=O)C=C[C@]5(C)[C@@]4(F)[C@@H](O)C[C@]3(C)[C@]2(C(=O)CO)O1 | inactive |
| Cc1cc(N2CCOCC2)cc2[nH]c(-c3c(NC[C@@H](O)c4cccc(Cl)c4)cc[nH]c3=O)nc12 | 14.8 µM (active) and 18.4 µM (active) |
| N#Cc1c(O)c2c(-c3ccc(-c4ccccc4O)cc3)csc2[nH]c1=O | inactive |
| Nc1nc(NCCNc2ncc(-n3ccnc3)c(-c3ccc(Cl)cc3Cl)n2)ccc1[N+](=O)[O-] | inactive |
| CC(NCc1ccc2c(c1)nc(NC(=O)c1ccc(-c3cn[nH]c3)s1)n2CC(C)(C)O)C(C)(C)C (stereo not given) | 4.18 µM (active) |
| O=C(Cc1ccc(-c2ccc(OCCN3CCOCC3)cc2)cn1)NCc1ccccc1 | 18.7 nM (active) and 580 nM (active) |
| CCN1CCN(CC(=O)Nc2ccc(-c3cccc4c(=O)cc(N5CCOCC5)oc34)c3sc4ccccc4c23)CC1 | 2.96 µM (active) |
| CC(C)(C)c1cc(NC(=O)Nc2ccc(-c3cn4c(n3)sc3cc(OCCN5CCOCC5)ccc34)cc2)no1 | inactive |
| C#Cc1cccc(Nc2ncnc3cc(OC)c(OCCCCCCC(=O)NO)cc23)c1 | 10.5 µM (active) and 14.6 µM (active) |
| CC[C@@]1(O)C(=O)OCc2c1cc1n(c2=O)Cc2cc3cc(O)ccc3nc2-1 | 1.16 µM (active) and 1.05 µM (active) |
| O=C(c1ccc(Nc2nccc(-c3cc4ccccc4s3)n2)cc1)N1CCC(N2CCCC2)CC1 | 8.33 µM (active) and 16.4 µM (active) and 20.6 µM (active) |
| C[C@H]1C[C@@H]2[C@@H]([C@@H](O)C[C@@]3(C)[C@H]2CC[C@]3(O)C(=O)CO)[C@@]2(C)C=CC(=O)C=C12 | inactive |
| CC[C@H]1CN2CCc3cc(OC)c(OC)cc3[C@H]2C[C@@H]1C[C@@H]1NCCc2cc(OC)c(OC)cc21 | 1.18 µM (active) |
| Cn1c2cc(S(C)=O)sc2c2cnn(Cc3cccc(N)c3)c(=O)c21 (stereo not given) | inactive |
| CC(C)=CCCC(C)=CCCC(C)=CCSc1ccccc1C(=O)O | 1.32 µM (active) |
| COc1cc2c(Oc3ccc(NC(=O)C4(C(=O)Nc5ccc(F)cc5)CC4)cc3F)ccnc2cc1OCCCN1CCOCC1 | 935 nM (active) and 5.17 µM (active) |
| CC(C)(C)c1cc(C(C)(C)C)c(NC(=O)c2c[nH]c3ccccc3c2=O)cc1O | inactive |
| COc1cc(Nc2ncc(F)c(Nc3ccc4c(n3)N(COP(=O)(O)O)C(=O)C(C)(C)O4)n2)cc(OC)c1OC | 1.66 µM (active) and 2.31 µM (active) and 13 µM (active) |
| O=C1CCC[C@@H]2[C@H]3CCC[N+]4([O-])CCC[C@@H](CN12)[C@@H]34 (stereo not given in full) | inactive |

| SMILES | Potency |
| --- | --- |
| C=CC(=O)Nc1cc2c(Nc3ccc(F)c(Cl)c3)ncnc2cc1OCCCN1CCOCC1 | 18.4 µM (active) |
| COc1cc2c(Oc3ccc4[nH]c(C)cc4c3F)ncnc2cc1OCCCN1CCCC1 | 23.5 µM (active) and 18.4 µM (active) |
| COc1cccc(Nc2c(C(N)=O)cnc3c(C)cc(S(=O)(=O)c4cccc(C(=O)N(C)C)c4)cc23)c1 | inactive |
| Cc1cc(Nc2nc(N[C@@H](C)c3ccc(F)cc3)c(C#N)cc2F)n[nH]1 | 935 nM (active) and 580 nM (active) |
| Cc1nc(Nc2n[nH]c3c2CN(C(=O)N[C@H](CN(C)C)c2ccccc2)C3(C)C)c2sccc2n1 | inactive |
| O=C(C=Cc1cccnc1)NCCCCC1CCN(C(=O)c2ccccc2)CC1 | 0.0166 µM (active) |
| COc1ccc(-c2cc3c(C)nc(N)nc3n(C3CCC(OCCO)CC3)c2=O)cn1 (stereo not given) | 41.8 nM (active) and 366 nM (active) |
| CCCCOc1c(C(=O)c2c(F)cc(C)cc2F)cnc2n[nH]cc12 | inactive |
| CNc1nccc(-c2cccnc2Oc2cc(C(=O)Nc3cccc(C(F)(F)F)c3)ccc2C)n1 | inactive and 16.4 µM (active) |
| CC1=C(CO)C(=O)O[C@@H]([C@@H](C)[C@H]2CC[C@H]3[C@@H]4C[C@H]5O[C@]56[C@@H](O)C=CC(=O)[C@]6(C)[C@@H]4CC[C@]23C)C1 | 1.18 µM (active) |
| CC(C)C[C@H](NC(=O)CNC(=O)c1cc(Cl)ccc1Cl)B(O)O | 1.32 µM (active) |
| COc1c(OCCCN2CCOCC2)ccc2c3n(c(=NC(=O)c4cnc(N)nc4)nc12)CCN3 | 0.15 µM (active) |
| C1Cc2[nH]nc(-c3nn[nH]n3)c2C1 | inactive |
| CNC(=O)c1ccc(-c2cnc3ncc(Cc4ccc5ncccc5c4)n3n2)cc1F | inactive |
| CNC(=O)c1nn(C)c2c1C(C)(C)Cc1cnc(Nc3ccc(N4CCN(C)CC4)cc3)nc1-2 | 2.35 µM (active) and 1.46 µM (active) |
| Nc1ncnc2c1c(-c1cccc(OCc3ccccc3)c1)cn2C1CC(CN2CCCC2)C1 (stereo not given) | 16.6 µM (active) and 6.51 µM (active) |
| COc1cc(C)c(Sc2cnc(NC(=O)c3ccc(CNC(C)C(C)C)cc3)s2)cc1C(=O)N1CCN(C(C)=O)CC1 (stereo not given) | inactive |
| COc1cc(-c2nn(C3CCC(N4CCN(C(C)=O)CC4)CC3)c3ncnc(N)c23)ccc1NC(=O)c1cc2ccccc2n1C (stereo not given) | inactive and 20.6 µM (active) |
| O=C(c1cncc(Br)c1)N1CCC(N2CCCC2)CC1 | inactive |
| Cc1nc(N)ncc1-c1nc(N2CCOCC2)c2sc(C(C)(C)O)cc2n1 | 1.48 µM (active) and 1.64 µM (active) |
